In PubChem BioAssay (Tox21) one finds Potency and outcome data, which are given here for 8 molecules.

Several values for one entry are separate records, joined by “and”; a condition that tells them apart may be missing. Identical values can stand only once. Inconclusive results are not listed. The source holds several records for some structures; these can differ, active in one and inactive in another. Activity calls are given as the source filed them. Unless noted, the call rests on the fitted dose curve; in most records, active means well fitted curve in the direction sought with a large enough effect in the repeat runs; inconclusive means weak or mixed curves; inactive means no such curve, though single readings can be large; an effect the other way counts as inactive or inconclusive.

Assay [1] is described as follows: qHTS assay for small molecules that induce genotoxicity in human embryonic kidney cells expressing luciferase-tagged ATAD5 (AID 651632). Further: nearly all actives have a fitted effect of over 15% in size. Further: potency means the concentration at half of the fitted maximal effect. The method, boiled down:
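A rise in luciferase signal from ATAD5-tagged HEK293T cells marks genetic stress. Cells were exposed to compounds for 16 hr at 37C, 5% CO2, then luciferase was quantified after a 30 min room-temperature incubation with Amplite.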
On the technique in general: Quantitative high-throughput screening tests each substance at several concentrations.

Assay [2] in a line: qHTS assay for small molecule agonists of the p53 signaling pathway - cell viability (AID 651633; calls by dose curve; further: nearly all actives have a fitted effect of over 30% in size; further: potency means the concentration at half of the fitted maximal effect). The method, boiled down: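 Viability counter-read: CellTiter-Glo luminescence (30 min, room temperature) in the same p53RE-bla plates. These plates had been exposed to compounds for 16 h at 37 C.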
The nature of assay [3]: qHTS assay for small molecules that induce genotoxicity in human embryonic kidney cells expressing luciferase-tagged ATAD5 - cell viability (AID 651634; calls by dose curve; further: nearly all actives have a fitted effect of over 25% in size; further: potency means the concentration at half of the fitted maximal effect). A digest of the protocol: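 Cytotoxicity counter-readout: after 15.5 hr compound treatment at 37C, live-cell protease activity in ATAD5-luciferase HEK293T cells measured by CellTiter-Fluor fluorescence, 30 min development at 37C.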

Assay [4] is described as follows: qHTS assay for small molecule disruptors of the mitochondrial membrane potential - cell viability (AID 720634; calls by dose curve; further: nearly all actives have a fitted effect of over 20% in size; further: potency means the concentration at half of the fitted maximal effect). A digest of the protocol: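 Cytotoxicity was quantified from ATP content by CellTiter-Glo luminescence in the same wells as the MMP dye read-out. HepG2 (2,000 cells/well) were plated overnight and exposed to compounds for 1 hr at 37 C.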
Assay [5] is described as follows: qHTS assay for small molecule disruptors of the mitochondrial membrane potential (AID 720635). Further: potency means the concentration at half of the fitted maximal effect. The method, boiled down:
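Mitochondrial membrane potential tracked with Mito-MPS dye, red aggregates (ex 540/em 590 nm) against green monomers (ex 490/em 535 nm). Compound treatment 1 hr at 37C, dye 30 min in HepG2.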

Assay [6] can be described thus: qHTS assay to test for compound auto fluorescence at 535 nm (green) in HepG2 cells (AID 720675).
Assay [7] can be described thus: qHTS assay to test for compound auto fluorescence at 460 nm (blue) in HEK293 cells (AID 720678). The method, boiled down: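 Cells were seeded and left to adhere for 4-5 hr at 37C. Compounds were then pin-transferred. After an overnight incubation at 37C under 5% CO2, intrinsic fluorescence at 405/460 nm was measured and referenced to triamterene.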
Assay [8] is described as follows: qHTS assay to test for compound auto fluorescence at 590 nm (red) in HEK293 cells (AID 720679). A digest of the protocol: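 Each well held 2,000 HEK293 cells in medium containing 10% dialyzed FBS. Following 4-5 hr attachment at 37C, 23 nL test compound or DMSO was added; plates sat overnight, and red fluorescence (540/590nm) was recorded.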
A short description of assay [9]: qHTS assay to test for compound auto fluorescence at 535 nm (green) in HEK293 cells (AID 720680).
Assay [10] can be described thus: qHTS assay to test for compound auto fluorescence at 460 nm (blue) in HEK293 cell free culture (AID 720681). A digest of the protocol: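 Blue fluorescence (Ex 405/Em 460 nm, triamterene-equivalent) was read immediately after pin transfer of compound or DMSO into medium (DMEM, 10% FBS) without cells.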
Assay [11] in a line: qHTS assay to test for compound auto fluorescence at 535 nm (green) in HEK293 cell free culture (AID 720682). A digest of the protocol:
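Cell-free medium (DMEM, 10% FBS) receives compound or DMSO by pintool. Plate read directly at Ex 485/Em 535 nm. Signal converted to fluorescein equivalency.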

Assay [12] is described as follows: qHTS assay to test for compound auto fluorescence at 590 nm (red) in HEK293 cell free culture (AID 720683). A digest of the protocol:
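Red-channel autofluorescence of compounds in culture medium (DMEM, 10% FBS), no cells, measured at 540/590 nm. Rose Bengal sodium is the reference fluorophore for equivalence.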

A short description of assay [13]: qHTS assay to test for compound auto fluorescence at 590 nm (red) in HepG2 cell free culture (AID 720684). A digest of the protocol: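 Cell-free; medium MEM + 10% FBS; compound or DMSO added by pintool; read Ex 540/Em 590 nm; Rose Bengal sodium as red reference fluorophore.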
Assay [14] is described as follows: qHTS assay to test for compound auto fluorescence at 460 nm (blue) in HepG2 cell free culture (AID 720685). The method, boiled down:
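Cell-free plates of MEM plus 10% FBS received 23 nL compound or DMSO vehicle; blue-channel (405/460 nm) intensity scored against triamterene as reference fluorophore.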

The nature of assay [15]: qHTS assay to test for compound auto fluorescence at 535 nm (green) in HepG2 cell free culture (AID 720686).
Assay [16] can be described thus: qHTS assay to test for compound auto fluorescence at 460 nm (blue) in HepG2 cells (AID 720687). The method, boiled down:
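Blue-channel autofluorescence (Ex/Em 405/460 nm, triamterene-equivalent) was measured after 1 hr compound exposure at 37 C, 5% CO2. Cells were HepG2, plated overnight at 37 C in MEM plus 10% FBS.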

Assay [17] deals with Glucocorticoid receptor (Homo sapiens) (UniProt P04150). The assay can be described thus: qHTS assay to identify small molecule agonists of the glucocorticoid receptor (GR) signaling pathway (AID 720691; active means well fitted activation curve with a large enough effect in the signal ratio in the repeat runs, not every such curve was filed as active; the % refers to the signal ratio). A digest of the protocol:
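Agonist-mode qHTS in HeLa cells stably expressing a glucocorticoid-response-element beta-lactamase reporter. Fluorescence intensity read with FRET substrate (2 h, room temperature) after 18 h compound treatment at 37 C.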

For assay [18] the target is unchanged. The assay can be described thus: qHTS assay to identify small molecule antagonists of the glucocorticoid receptor (GR) signaling pathway (AID 720692; active means well fitted inhibition curve with a large enough effect in the signal ratio in the repeat runs, not every such curve was filed as active; the % refers to the signal ratio). A digest of the protocol: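 Inhibition of dexamethasone-driven (5 nM final) beta-lactamase expression was measured in GRE-reporter HeLa cells over 18 h at 37C. Fluorescence was read after 2 h with the B/G FRET substrate at room temperature.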

The nature of assay [19]: qHTS assay for small molecule agonists of the p53 signaling pathway (AID 651631; calls by dose curve; further: nearly all actives have a fitted effect of over 15% in size; further: potency means the concentration at half of the fitted maximal effect). A digest of the protocol:
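p53RE-bla HCT-116 cells; compounds 16 h, 37 °C; LiveBLAzer B/G FRET substrate 2 h RT; fluorescence intensity read-out, qHTS format.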

Assay [20] in a line: qHTS assay to test for compound auto fluorescence at 590 nm (red) in HepG2 cells (AID 720674). A digest of the protocol: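 We screened compounds on adherent HepG2 cells, incubating them for an hour at 37 C in 5% CO2 before reading emission at 590 nm under 540 nm excitation; values reflect equivalence to Rose Bengal sodium fluorescence.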

Chain of Glucocorticoid receptor (Homo sapiens) (P04150 whole entry, looked up): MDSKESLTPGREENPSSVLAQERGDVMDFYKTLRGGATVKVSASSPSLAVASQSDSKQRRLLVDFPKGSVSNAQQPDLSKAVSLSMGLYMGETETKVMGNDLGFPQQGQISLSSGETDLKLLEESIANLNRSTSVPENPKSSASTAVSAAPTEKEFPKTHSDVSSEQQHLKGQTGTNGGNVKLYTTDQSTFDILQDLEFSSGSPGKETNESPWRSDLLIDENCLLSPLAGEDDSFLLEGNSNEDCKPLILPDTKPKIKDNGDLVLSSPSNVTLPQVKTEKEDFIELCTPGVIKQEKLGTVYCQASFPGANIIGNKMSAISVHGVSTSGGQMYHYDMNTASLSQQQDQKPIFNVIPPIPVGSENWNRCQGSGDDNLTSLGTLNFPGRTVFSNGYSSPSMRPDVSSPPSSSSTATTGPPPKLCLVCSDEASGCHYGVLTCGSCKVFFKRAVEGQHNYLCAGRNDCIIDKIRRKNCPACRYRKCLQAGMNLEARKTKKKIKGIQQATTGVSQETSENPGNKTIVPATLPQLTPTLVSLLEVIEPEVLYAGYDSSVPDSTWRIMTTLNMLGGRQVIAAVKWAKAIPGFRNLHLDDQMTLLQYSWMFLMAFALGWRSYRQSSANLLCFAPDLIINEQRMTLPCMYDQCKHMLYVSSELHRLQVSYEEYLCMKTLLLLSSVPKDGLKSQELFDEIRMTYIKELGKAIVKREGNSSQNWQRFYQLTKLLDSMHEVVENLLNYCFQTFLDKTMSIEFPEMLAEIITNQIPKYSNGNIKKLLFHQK

As to `CC(C)(C)c1cc(C(C)(C)C)c(O)c(C(C)(C)C)c1`, the Potency entry in assay [1], in assay [3], in assay [4], in assay [6], in [7] and in [9] was “inactive” each time. Further, the Potency entry in [10], in assay [11], in [14], in assay [15], in [16] and in assay [17] was “inactive” each time. Further, the Potency result in assay [18] is “inactive”. Also, the Potency in [2] is 34.4 µM (active); in assay [5] it was 17.2 µM (active) and 27.3 µM (active). Besides, the molecule was classed as inactive in [8], in assay [12] and in assay [13].
Take `CC(=O)Nc1ccc(C(=O)CCl)cc1`: the Potency entry in assay [19] was “inactive and 24.3 µM (active)”; in assay [1], “inactive and 24.3 µM (active)”; in assay [4], “inactive and 27.3 µM (active)”; in [5], “inactive and 27.3 µM (active)”. The Potency entry in assay [6], in [7], in assay [9], in assay [11], in assay [14] and in [15] was “inactive” in each case. The Potency result in assay [16], in assay [17] and in assay [18] was “inactive” throughout. For the same molecule, the molecule was classed as inactive in assay [8], in assay [12] and in assay [13].
For the molecule `CCC(C)(Oc1ccc(C2(c3ccc(OC(C)(CC)C(=O)O)cc3)CCCCC2)cc1)C(=O)O` (configuration not stated), the Potency entry in [1], in assay [2], in [4], in assay [5], in [6] and in assay [7] was “inactive” in each case. Moreover, the Potency result in assay [9], in assay [10], in [11], in assay [14], in assay [15] and in assay [16] was “inactive” in each case. Moreover, the Potency entry in [17] and in [18] was “inactive” each time. For the same molecule, the outcome in assay [8], in assay [12] and in assay [13] was inactive.
Consider `COc1ccc(CCN(C)CCCC(C#N)(c2ccc(OC)c(OC)c2)C(C)C)cc1OC` (configuration not stated), for which the Potency entry in assay [1], in assay [2], in assay [3], in assay [6], in assay [7] and in assay [9] was “inactive” in each case. Further, the Potency result in assay [10], in assay [11], in assay [14], in assay [15] and in assay [16] was “inactive” each time. For the same molecule, the call in assay [20], in assay [8] and in assay [13] was inactive.
Take `CCCOC(=O)c1cc(O)c(O)c(O)c1`: the Potency entry in assay [1], in [2], in assay [3], in [4], in [6] and in assay [7] was “inactive” in each case. In addition, the Potency entry in [9], in assay [10], in assay [11], in [14], in assay [15] and in [16] was “inactive” in each case. For the same molecule, the Potency entry in [17] and in [18] was “inactive” throughout. Besides, the Potency in assay [5] is 23.7 µM (active) and 48.3 µM (active) and 48.6 µM (active). Further, the outcome in assay [8] and in assay [13] was inactive.
Consider `CC(C)(C)c1ccc(O)c(C(C)(C)C)c1`, for which the Potency entry in assay [1], in assay [6], in [7], in [11], in assay [14] and in [15] was “inactive” throughout. Besides, the Potency result in assay [16] is “inactive”. The Potency was 60.9 µM (active) and 48.6 µM (active) in assay [2]; 24.2 µM (active) in assay [4]; 2.72 µM (active) and 3.06 µM (active) in assay [5]. Moreover, the result in [20], in [8], in assay [12] and in assay [13] was inactive.
With `CCCCCCCCCCCCc1ccccc1O`, the Potency entry in [1], in [4], in assay [6], in assay [7], in assay [10] and in assay [11] was “inactive” each time. In addition, the Potency entry in [14], in assay [15] and in assay [16] was “inactive” in each case. Also, the Potency is 26.9 µM (active) and 24.3 µM (active) in [2]; 30.6 µM (active) in assay [3]; 2.14 µM (active) and 2.43 µM (active) in assay [5]. Moreover, the molecule was classed as inactive in assay [20], in assay [8], in assay [12] and in assay [13].
With `CC(C)CCCCCCc1ccc(O)cc1`, the Potency entry in assay [1], in [6], in assay [7], in assay [9], in [11] and in [14] was “inactive” throughout. Also, the Potency entry in assay [15], in [16] and in assay [17] was “inactive” each time. In addition, the Potency in assay [2] was 62.2 µM (active); in [4], 6.22 µM (active) and 61.1 µM (active); in assay [5], 5.31 µM (active) and 1.56 µM (active) and 5.45 µM (active). The result in assay [20], in assay [8] and in assay [13] was inactive.
